# Source: PubChem BioAssay (NCI)
# Compounds without any hit were thinned out: in the full panel of roughly 83,000, 20% have a hit.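 Method: cells in 96-well plates; compound added at one concentration; 48 h incubation; percent growth measured; values under 10 scored active.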 A number with no mark means an inactive call. The source made the active and inactive calls.
# Columns and labels:
# Assay in all cases: NCI-60 one-dose screen, 48 h (100 = growth as untreated, 0 = no growth, -100 = all killed)
# Conditions in all cases: 10 µM unless noted
# [1] = test system: NCI-H23 lung
# [2] = test system: NCI-H226 lung
# [3] = test system: NCI-H322M lung
# [4] = test system: HOP-62 NSCLC
# [5] = test system: NCI-H460 lung
# [6] = test system: HOP-92 NSCLC
# [7] = test system: NCI-H522 lung
# [8] = test system: A549/ATCC NSCLC
# [9] = test system: COLO 205 colon
# [10] = test system: DU-145 prostate
# [11] = test system: K-562 leukemia
# [12] = test system: MALME-3M melanoma
# [13] = test system: MDA-MB-231 breast
# [14] = test system: RXF 393 renal
# [15] = test system: SF-268 CNS
# [16] = test system: SF-295 CNS
# [17] = test system: SF-539 CNS
# [18] = test system: UACC-257 melanoma
# [19] = test system: M14 melanoma
# [20] = test system: 786-0 renal
Compound,growth [1],growth [2],growth [3],growth [4],growth [5],growth [6],growth [7],growth [8],growth [9],growth [10],growth [11],growth [12],growth [13],growth [14],growth [15],growth [16],growth [17],growth [18],growth [19],growth [20]
CC(=O)O[C@@H]1C2CCC3C(CC[C@@]4(C)C3CC[C@@H]4C(C)N(C)C)[C@@]2(C)CC[C@@H]1NC(=O)C=C(C)C (stereo not given in full),33.9%,64.7%,13.1%,-26.1% (active),-48.6% (active),24.4%,65.7%,32.3%,-82.8% (active),51.4%,2.24% (active),-59.4% (active),-10.3% (active),-51.5% (active),-23.4% (active),-15.3% (active),-52.7% (active),-40.9% (active),-44.4% (active),–
COc1cc(OC)cc(C(=O)C[n+]2cccc3cc[nH]c32)c1,94.7%,94.2%,93.1%,99.1%,101%,88.9%,93%,97.6%,107%,115%,98%,99.1%,98.4%,83.8%,97%,101%,101%,-43.7% (active),96.3%,–
CN(C)CCn1c2ccc(Br)cc2c2nc3ccccc3nc21,36.1%,41.9%,35.2%,25.1%,12.6%,–,29.8%,17.4%,9.69% (active),27%,12.1%,51.3%,30.3%,39.4%,43.1%,26.8%,27.3%,46%,30%,33.7%
CNC(=O)c1cccc(Cn2nc(C)c(NC(=O)c3ccc(COc4ccc(C(F)(F)F)cc4C)cc3)c2C)n1,43.5%,44.4%,88.9%,46%,50.8%,74.4%,40%,–,37.3%,61.2%,30.4%,83.8%,75.2%,64.5%,61.2%,25.8%,72%,20.7%,53.7%,61.9%
CCN1CCN(CCNc2nccc(-c3c(-c4cccc(OC)c4)nc4occn34)n2)S1(=O)=O,105%,92.2%,111%,129%,96.7%,–,89.5%,101%,42.6%,104%,7.02% (active),6.12% (active),87.7%,94.4%,102%,101%,104%,52.7%,40%,113%
Fc1ccc(-c2cn3c(nc4ccccc43)c(-c3ccccc3)n2)cc1,88.5%,97.5%,109%,107%,98.2%,–,64.7%,91.4%,116%,106%,–,107%,89.3%,80.4%,90.1%,103%,90.1%,101%,109%,83%
NC(=NCc1ccccc1)C(N=Nc1ccccc1)C(=O)NCc1ccccc1 (stereo not given),65.3%,109%,101%,92.2%,50.1%,–,63.4%,1.29% (active),79.5%,94.4%,25.2%,133%,68.3%,72.6%,53.5%,53.9%,50.3%,95.4%,82.9%,92.4%
NS(=O)(=O)c1ccc(CCN2C(=O)c3cc(Cl)c(Cl)cc3C2=O)cc1,105%,106%,97.8%,102%,109%,104%,86.5%,–,115%,104%,–,110%,107%,120%,98.1%,99.7%,106%,99.7%,106%,96.7%
O=C(Nc1ccccc1)Nc1ccc2cc3ccc(NC(=O)Nc4ccccc4)cc3nc2c1,23.7%,91%,61.6%,46.1%,92.6%,87.6%,-4.64% (active),–,3.12% (active),39.2%,1.08% (active),-9.29% (active),-51.4% (active),28.5%,-22.4% (active),17.8%,-56% (active),104%,47.2%,25.7%
COc1ccc(/C=C/c2nc(Nc3cccc(NC(C)=O)c3)c3ccccc3n2)cc1,87.6%,82.3%,45.5%,82.1%,84.3%,69.4%,75.9%,–,105%,88.7%,–,102%,85.3%,104%,92.1%,83.1%,98.5%,95.6%,72.9%,88.9%
CCN1Cc2nc3sc(C)c(C)c3c(=O)n2C=C1C,46.8%,77.8%,69%,32.6%,115%,-14.7% (active),38.5%,–,111%,61.8%,–,79%,58.3%,45.8%,101%,81%,70%,69.3%,27.5%,16.8%
C=C1C(=O)O[C@H]2[C@H]1CC/C(COC(=O)NCc1c[nH]c3ccc(Cl)cc13)=C\CC[C@@]1(C)O[C@@H]21,34.8%,6.61% (active),76.2%,60.5%,18%,–,-90.4% (active),55.8%,-59.3% (active),-72.2% (active),0.207% (active),-57.1% (active),-70.4% (active),-92.5% (active),-3.81% (active),63.8%,-54.9% (active),19.4%,-53.2% (active),-61.8% (active)
C#CCNC(=O)[C@H](Cc1ccccc1)NC(=O)[C@]12CC[C@@H](C(=C)C)[C@@H]1[C@H]1CC[C@@H]3[C@@]4(C)CCC(=O)C(C)(C)[C@@H]4CC[C@@]3(C)[C@]1(C)CC2,70.6%,68.7%,69.9%,77.1%,66.7%,–,52.6%,53.9%,78.7%,91.6%,31.8%,88.8%,79.1%,82.9%,74.3%,73.4%,99.9%,59.4%,81.7%,76%
CN1CCN(c2ccc(NC3=C(Cl)C(=O)c4ncccc4C3=O)cc2C(F)(F)F)CC1,58.7%,102%,98%,114%,101%,–,-49.8% (active),104%,-16.7% (active),96.6%,3.72% (active),-92.1% (active),4.49% (active),-71.4% (active),87.7%,106%,104%,-56.8% (active),39.8%,82.6%
O=S(=O)(NCCNc1nccc(-c2c(-c3cccc(F)c3)nc3sccn23)n1)c1ccc(Cl)cc1,74.9%,49.3%,65.5%,82.6%,30.1%,–,68.2%,32.1%,40%,54.2%,41.3%,82.6%,91.1%,69%,52.9%,63.7%,82.5%,88.7%,56.6%,51.3%
O=C(c1nnc(Nc2ccccc2Br)o1)c1c[nH]c2ccccc12,88.1%,85.6%,94.6%,79.2%,99.2%,–,98.2%,88.2%,98.9%,107%,112%,105%,88.9%,125%,105%,108%,104%,92.6%,92.5%,103%
